# Data published in PubChem BioAssay (NCATS).
# Results filed as inconclusive are left out. Entries that show only a call come without a potency. Unmarked numbers belong to inactive results. Active and inactive are the calls of the source. The call rests on the fitted dose curve; in most records, active means well fitted curve in the direction sought with a large enough effect; inconclusive means small, poorly fitted or top-dose-only effect, or another doubt; inactive means no such curve, though single readings can be large; an effect the other way counts as inactive or inconclusive.
# Legend:
# CRL-7250 = normal cell line; experiment: Cytotoxic Profiling of Annotated Libraries Using Quantitative High-Throughput Screening (AID 1296008); details: Five cell lines viability, CellTiter-Glo ATP luminescence, 48-72 h; max response: stronger effect = lower value; further: nearly all actives have a fitted effect of over 60% in size; further: potency means the concentration at half of the fitted maximal effect
# Summary of the method: (§1)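 Cytotoxicity was measured as CellTiter-Glo ATP luminescence, read after 10 min at room temperature. Compound treatment of the cells lasted 48 or 72 hr at 37 degrees Celsius in a qHTS format.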
# HaCat [1] = experiment: as above; details: Five cell lines viability, CellTiter-Glo ATP luminescence, 48-72 h; max response: stronger effect = lower value
# Summary of the method: as §1
# NIH3T3 = experiment: as above; details: Five cell lines viability, CellTiter-Glo ATP luminescence, 48-72 h; max response: stronger effect = lower value
# Summary of the method: as §1
# HACAT [2] = experiment: qHTS assay to identify novel small-molecules to repurpose for Merkel cell carcinoma treatment (AID 1296009); details: MCC and control cell lines, CellTiter-Glo viability, 72 h; at 44.8 µM (top of the series) unless noted; further: nearly all actives have a fitted effect of over 60% in size
# Summary of the method: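 72 hr, 37 degree celsius; NPC 8-pt / MIPE 11-pt dose response; compound pinned in DMSO; CellTiter-Glo, 10 min RT, luminescence; normalized to no-cell and DMSO controls.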
# C33A = experiment: Primary qHTS to identify gynecologic anti-cancer compounds using libraries of approved drugs and bioactive compounds (AID 1345084); details: Gynecologic cancer cell panel viability, ATPlite luminescence, 48 h; series mostly up to 57.5 µM; further: nearly all actives have a fitted effect of over 55% in size
# Summary of the method: (§2)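 Cell viability after 48 h drug treatment, ATPlite luminescence readout; five doses.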
# CAOV3 = experiment: as above; details: Gynecologic cancer cell panel viability, ATPlite luminescence, 48 h; series mostly up to 57.5 µM
# Summary of the method: as §2
# CASKI = experiment: as above; details: Gynecologic cancer cell panel viability, ATPlite luminescence, 48 h; series mostly up to 57.5 µM
# Summary of the method: as §2
# Es-2 = experiment: as above; details: Gynecologic cancer cell panel viability, ATPlite luminescence, 48 h; series mostly up to 57.5 µM
# Summary of the method: as §2
# HeLa = experiment: as above; details: Gynecologic cancer cell panel viability, ATPlite luminescence, 48 h; series mostly up to 57.5 µM
# Summary of the method: as §2
# Hek293T = experiment: as above; details: Gynecologic cancer cell panel viability, ATPlite luminescence, 48 h, control line for the selectivity index; series mostly up to 57.5 µM
# Summary of the method: as §2
# JEG-3 = experiment: as above; details: Gynecologic cancer cell panel viability, ATPlite luminescence, 48 h; series mostly up to 57.5 µM
# Summary of the method: as §2
# OV90 = experiment: as above; details: Gynecologic cancer cell panel viability, ATPlite luminescence, 48 h; series mostly up to 57.5 µM
# Summary of the method: as §2
smiles,measurement,setting,value
CCC(C)C(=O)O[C@H]1[C@H](O)[C@@]2(COC(C)=O)C(CC1(C)C)C1=CCC3[C@@]4(C)CC[C@H](O[C@@H]5O[C@H](C(=O)O)[C@@H](O)[C@H](O)[C@H]5O)[C@@](C)(CO)C4CC[C@@]3(C)[C@]1(C)C[C@@H]2O (stereo not given in full),max response,CRL-7250,4.21%
same,outcome,HaCat [1],inactive
same,max response,NIH3T3,2.07%
same,outcome,HACAT [2],inactive [at 9.27 µM]
same,"activity change, negative = cytotoxicity",C33A,-3% [at 11.6 µM]
same,"activity change, negative = cytotoxicity",CAOV3,-4.8% [at 11.6 µM]
same,"activity change, negative = cytotoxicity",CASKI,10.3% [at 11.6 µM]
same,"activity change, negative = cytotoxicity",Es-2,5.26% [at 11.6 µM]
same,"activity change, negative = cytotoxicity",HeLa,8.08% [at 11.6 µM]
same,"activity change, negative = cytotoxicity",Hek293T,5.16% [at 11.6 µM]
same,"activity change, negative = cytotoxicity",JEG-3,9.72% [at 11.6 µM]
same,"activity change, negative = cytotoxicity",OV90,0.006% [at 11.6 µM]
Cc1nnc(-c2ccc(-c3ccc(C(=O)Nc4ccc(O)c(N5CCN(C)CC5)c4)cc3)c(C)c2)o1,max response,CRL-7250,3.58%
same,outcome,HaCat [1],inactive
same,outcome,NIH3T3,inactive
same,outcome,HACAT [2],inactive
same,Potency,C33A,inactive
same,Potency,CAOV3,inactive
same,Potency,CASKI,inactive
same,Potency,Es-2,inactive
same,Potency,HeLa,inactive
same,Potency,Hek293T,inactive
same,Potency,JEG-3,inactive
same,Potency,OV90,inactive
COc1cc(CN(CCN)C(=O)c2cccs2)ccc1OCc1ccccc1,max response,CRL-7250,4.59%
same,max response,HaCat [1],-3.01%
same,max response,NIH3T3,-11.2%
same,Potency,C33A,inactive
same,Potency,CAOV3,inactive
same,Potency,CASKI,inactive
same,Potency,Es-2,inactive
same,Potency,HeLa,inactive
same,Potency,Hek293T,inactive
same,Potency,JEG-3,inactive
N#Cc1ccc(N2N=C3c4ccc(C(=O)O)cc4CC[C@@H]3[C@@H]2C2CCCC2)cc1Cl,max response,CRL-7250,1.36%
same,outcome,HaCat [1],inactive
same,max response,NIH3T3,-3.29%
same,outcome,HACAT [2],inactive
same,Potency,C33A,inactive
same,Potency,CAOV3,inactive
same,Potency,CASKI,inactive
same,Potency,Es-2,inactive
same,Potency,HeLa,inactive
same,Potency,Hek293T,inactive
same,Potency,JEG-3,inactive
same,Potency,OV90,inactive
O[C@@](Cc1ncc(CC2(C(F)(F)F)CC2)[nH]1)(c1ccc(-n2cccn2)cc1)C(F)(F)F,outcome,CRL-7250,inactive
same,outcome,HaCat [1],inactive
same,max response,NIH3T3,-24.1%
same,outcome,HACAT [2],inactive
same,Potency,C33A,inactive
same,Potency,CAOV3,inactive
same,Potency,CASKI,inactive
same,Potency,Es-2,inactive
same,Potency,HeLa,inactive
same,Potency,Hek293T,inactive
same,Potency,JEG-3,inactive
same,Potency,OV90,inactive
COc1ccccc1OCCNCC(O)CCOc1cccc2[nH]c3ccccc3c12 (stereo not given),outcome,CRL-7250,inactive
same,outcome,HaCat [1],inactive
same,max response,NIH3T3,-5.46%
same,outcome,HACAT [2],inactive
same,Potency,C33A,inactive
same,Potency,CAOV3,inactive
same,Potency,CASKI,inactive
same,Potency,Es-2,inactive
same,Potency,HeLa,inactive
same,Potency,Hek293T,inactive
same,Potency,JEG-3,inactive
same,Potency,OV90,inactive
CN(C)C(=O)C(=O)c1cn(C)c2cc(Cl)c(C(=O)N3CCC(Cc4ccc(F)cc4)CC3)cc12,max response,CRL-7250,-5.29%
same,outcome,HaCat [1],inactive
same,max response,NIH3T3,1.98%
same,outcome,HACAT [2],inactive
same,Potency,C33A,inactive
same,Potency,CAOV3,inactive
same,Potency,CASKI,inactive
same,Potency,Es-2,inactive
same,Potency,HeLa,inactive
same,Potency,Hek293T,inactive
same,Potency,JEG-3,inactive
same,Potency,OV90,inactive
O=C(Nc1nc2ccc([N+](=O)[O-])cc2s1)C1CCCCC1,max response,CRL-7250,-7.28%
same,outcome,HaCat [1],inactive
same,max response,NIH3T3,-1.61%
same,outcome,HACAT [2],inactive
same,Potency,C33A,inactive
same,Potency,CAOV3,inactive
same,Potency,CASKI,inactive
same,Potency,HeLa,inactive
same,Potency,Hek293T,inactive
same,Potency,JEG-3,inactive
same,Potency,OV90,inactive
CCc1cccc(CC)c1-n1c(C=C(C)C)c(C(=O)N2CCNCC2)cc(-c2nc(-c3ccc(C(F)(F)F)cc3)cs2)c1=O,outcome,CRL-7250,inactive
same,max response,HaCat [1],-5.33%
same,max response,NIH3T3,-4.22%
same,Potency,C33A,inactive
same,Potency,CAOV3,inactive
same,Potency,CASKI,inactive
same,Potency,Es-2,inactive
same,Potency,HeLa,inactive
same,Potency,Hek293T,inactive
same,Potency,JEG-3,inactive
C=C1/C(=C/C=C2\CCC[C@]3(C)[C@@H]([C@H](C)/C=C/[C@@H](C)C(C)C)CC[C@@H]23)C[C@@H](O)C[C@@H]1O,max response,CRL-7250,1.9%
same,outcome,HaCat [1],inactive; activator
same,Potency,NIH3T3,326 nM (active)
same,outcome,HACAT [2],inactive; activator
same,Potency,C33A,inactive
same,Potency,CAOV3,inactive
same,Potency,CASKI,inactive
same,Potency,Es-2,inactive
same,Potency,HeLa,inactive
same,Potency,Hek293T,inactive
same,Potency,JEG-3,inactive
same,Potency,OV90,inactive
COc1cc(C(=O)O)ccc1NC(=O)C1NC(CC(C)(C)C)C(C#N)(c2ccc(Cl)cc2F)C1c1cccc(Cl)c1F (stereo not given),max response,CRL-7250,-18.8%
same,outcome,HaCat [1],inactive
same,max response,NIH3T3,-5.77%
same,outcome,HACAT [2],inactive
same,Potency,C33A,inactive
same,Potency,CASKI,inactive
same,Potency,Es-2,inactive
same,Potency,HeLa,inactive
same,Potency,Hek293T,inactive
same,Potency,JEG-3,inactive
same,Potency,OV90,inactive
CCOC(=O)c1ccc(OCCC2CCN(c3ccc(C)nn3)CC2)cc1,max response,CRL-7250,-21.9%
same,outcome,HaCat [1],inactive
same,max response,NIH3T3,-0.794%
same,outcome,HACAT [2],inactive
same,Potency,C33A,inactive
same,Potency,CAOV3,inactive
same,Potency,CASKI,inactive
same,Potency,Es-2,inactive
same,Potency,HeLa,inactive
same,Potency,Hek293T,inactive
same,Potency,JEG-3,inactive
same,Potency,OV90,inactive
Clc1ccc(Cn2c(Cc3ccccc3)nc3ccccc32)cc1,max response,CRL-7250,-7.75%
same,outcome,HaCat [1],inactive
same,max response,NIH3T3,-0.247%
same,outcome,HACAT [2],inactive
same,Potency,C33A,inactive
same,Potency,CAOV3,inactive
same,Potency,CASKI,inactive
same,Potency,Es-2,inactive
same,Potency,HeLa,inactive
same,Potency,Hek293T,inactive
same,Potency,JEG-3,inactive
same,Potency,OV90,inactive
